Screening data as filed in PubChem BioAssay.
CYP2C9 act: human CYP2C9 activators, primary screen, biochemical, luminescence; Cytochrome P450 2C9 (Homo sapiens), P11712; recombinant CYP2C9, luciferin-H conversion; stronger effect = higher value; factor 1 = untreated enzyme, 0 = blocked; activation factor at 5 µM; 96,000 compounds, 1.4% hits; AID 1024, 2008;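 active = activation factor of 2 or more for CYP2C9 at a 5 µM dose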;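 also: 0 = sulfaphenazole-blocked wells and 1 = vehicle-only wells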
CYP2C9 inhib: blockers of cytochrome P450 2C9 activity – biochemical, luminescence, ADME assay, primary screen | inhibition, % at 5 µM | AID 777, 2007 | CYP2C9 Supersomes, luciferin-H conversion | P11712 | 96,000 compounds, 20% hits;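 active = blocking of liver enzyme CYP2C9 beyond about 50% at 5 µM, limit read from the data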
CYP2C19 inhib: blockers of cytochrome P450 2C19 activity – biochemical, luminescence, ADME assay, primary screen. P33261. CYP2C19 Supersomes, luciferin-H EGE luminescence, 30 min. inhibition, % at 5 µM. 96,000 compounds, 21% hits;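 active = CYP2C19 inhibition above a set limit at 5 µM in the primary screen, cut at about 50% in these data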;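 also: plate controls were negative control wells for no effect and 2.5 mM tranylcypromine positive control for full effect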
Target sequence (P33261 whole entry, looked up): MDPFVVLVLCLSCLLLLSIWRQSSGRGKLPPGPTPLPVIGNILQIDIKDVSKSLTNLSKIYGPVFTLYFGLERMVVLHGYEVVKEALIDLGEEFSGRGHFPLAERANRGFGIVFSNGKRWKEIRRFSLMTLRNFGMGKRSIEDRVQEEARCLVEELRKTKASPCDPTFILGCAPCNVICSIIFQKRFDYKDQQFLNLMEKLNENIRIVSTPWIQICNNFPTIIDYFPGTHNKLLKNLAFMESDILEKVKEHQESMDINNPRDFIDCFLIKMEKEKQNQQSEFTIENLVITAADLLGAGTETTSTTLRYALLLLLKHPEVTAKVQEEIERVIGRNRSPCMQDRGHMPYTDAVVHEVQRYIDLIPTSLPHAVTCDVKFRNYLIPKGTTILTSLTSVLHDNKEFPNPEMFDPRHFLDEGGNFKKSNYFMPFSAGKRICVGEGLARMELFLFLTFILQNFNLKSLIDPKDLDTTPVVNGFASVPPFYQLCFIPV
CYP2C19 act: human CYP2C19 activators, primary screen, biochemical, luminescence; 96,000 tested, under 10 active; activation factor at 5 µM; AID 1025, 2008; Cytochrome P450 2C19 (Homo sapiens), P33261; recombinant CYP2C19, luciferin-H EGE luminescence; stronger effect = higher value; 0 = fully inhibited enzyme, 1 = untreated enzyme;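 active = activation factor of at least 2 at 5 µM in the primary screen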;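 also: 0 = wells with 2.5 mM tranylcypromine and 1 = vehicle-only wells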
* hit, by the source's call. Sampled rows, rich in hits. Any-hit rate of the full collection: about 31%.

Results for CC1CN(C(=S)NC(=O)c2ccc([N+](=O)[O-])cc2)CC(C)O1 (stereo not drawn) ?
CYP2C9 act: 0.9; CYP2C9 inhib: 9.8; CYP2C19 inhib: 10.0; CYP2C19 act: 0.9

What do the screens show for `CCOc1ccccc1-n1c(SCC(N)=O)nc2ccccc2c1=O`?
CYP2C9 act: 0.6; CYP2C9 inhib: 42.6; CYP2C19 inhib: 59.3*; CYP2C19 act: 0.4

What do the screens show for `COc1ccc(NC(=O)Nc2ccccc2C)c(OC)c1`?
CYP2C9 act: 1; CYP2C9 inhib: 0.8; CYP2C19 inhib: 20.6; CYP2C19 act: 0.8

How did COc1ccc(S(=O)(=O)N/N=C(/C)c2cccc(NC(=O)c3ccccc3Cl)c2)cc1 do in these assays?
CYP2C9 act: 0; CYP2C9 inhib: 95.1*; CYP2C19 inhib: 97.2*; CYP2C19 act: 0

What do the screens show for `CC1(C(=O)NC2CCCCCCC2)CC1(Cl)Cl` (stereo not drawn)?
CYP2C9 act: 0.9; CYP2C9 inhib: 7.7; CYP2C19 inhib: 26.8; CYP2C19 act: 0.7

How did C=CCn1c(SCc2cccc(C#N)c2)nnc1-c1ccccc1O do in these assays?
CYP2C9 act: 0.6; CYP2C9 inhib: 38.7; CYP2C19 inhib: 100.1*; CYP2C19 act: 0

How did N=c1c2c(-c3ccccc3)c(-c3ccccc3)n(Cc3ccccc3)c2ncn1CCCn1ccnc1 do in these assays?
CYP2C9 act: 0.4; CYP2C9 inhib: 58.3*; CYP2C19 inhib: 81.6*; CYP2C19 act: 0.2

Results for COc1ccc(NC(=O)CCN2CCN(S(=O)(=O)c3ccc(Cl)cc3)CC2)cc1 ?
CYP2C9 act: 0.2; CYP2C9 inhib: 75.1*; CYP2C19 inhib: 70.7*; CYP2C19 act: 0.3

How did CCC(C)NS(=O)(=O)c1ccc(OCC(=O)Nc2ccc3c(c2)OCO3)cc1 (stereo not drawn) do in these assays?
CYP2C9 act: 0.7; CYP2C9 inhib: 31.0; CYP2C19 inhib: 17.0; CYP2C19 act: 0.8

Results for Cc1ccc(C(=O)OCc2cn3ccccc3n2)cc1 ?
CYP2C9 act: 0.4; CYP2C9 inhib: 58.8*; CYP2C19 inhib: 83.0*; CYP2C19 act: 0.2

What do the screens show for `O=S(=O)(c1ccc(N2CCCC2c2nc3ccccc3s2)nc1)N1CCOCC1` (stereo not drawn)?
CYP2C9 act: 0.1; CYP2C9 inhib: 86.4*; CYP2C19 inhib: 88.6*; CYP2C19 act: 0.1

Results for CC(C)(C)c1nc2scc(-c3ccc(Cl)cc3)c2c(=O)o1 ?
CYP2C9 act: 0.8; CYP2C9 inhib: 22.0; CYP2C19 inhib: 6.3; CYP2C19 act: 0.9

What do the screens show for `CN(C)S(=O)(=O)c1ccc(C(=O)Nc2ccc(CN3CCCC3)cc2)cc1`?
CYP2C9 act: 1; CYP2C9 inhib: -0.4; CYP2C19 inhib: -4.3; CYP2C19 act: 1

Results for O=C1CC(Sc2nnnn2-c2ccccc2)C(=O)N1c1cccc(Cl)c1 (stereo not drawn) ?
CYP2C9 act: 0.7; CYP2C9 inhib: 33.5; CYP2C19 inhib: 27.4; CYP2C19 act: 0.7

Results for CCOC(=O)C1CCN(Cc2ccc(Cl)c(Cl)c2)CC1 ?
CYP2C9 act: 0.5; CYP2C9 inhib: 50.9*; CYP2C19 inhib: 35.7; CYP2C19 act: 0.6

How did CCCOc1cccc(C(=O)Nc2cc(NC(=O)c3ccco3)ccc2OC)c1 do in these assays?
CYP2C9 act: 0.6; CYP2C9 inhib: 41.8; CYP2C19 inhib: 71.0*; CYP2C19 act: 0.3

Results for FC(F)(F)c1cc(-c2ccco2)nc(NCCc2ccccc2)n1 ?
CYP2C9 act: 0.6; CYP2C9 inhib: 38.2; CYP2C19 inhib: 12.4; CYP2C19 act: 0.9

Results for N#CCCN1CCN(S(=O)(=O)c2ccc(S(=O)(=O)NCC3CCCO3)cc2)CC1 (stereo not drawn) ?
CYP2C9 act: 0.9; CYP2C9 inhib: 5.5; CYP2C19 inhib: -23.1; CYP2C19 act: 1.2

How did COC(=O)c1c(-c2ccc(OC)c(OC)c2)csc1N do in these assays?
CYP2C9 act: 0.5; CYP2C9 inhib: 45.5; CYP2C19 inhib: 60.1*; CYP2C19 act: 0.4

How did O=C(COC(=O)Cc1ccc(S(=O)(=O)N2CCOCC2)s1)NCc1ccc(Cl)cc1 do in these assays?
CYP2C9 act: 0.1; CYP2C9 inhib: 86.2*; CYP2C19 inhib: 73.3*; CYP2C19 act: 0.3

Results for O=S(=O)(Nc1ccc(N2CCOCC2)cc1)c1ccc(Cl)s1 ?
CYP2C9 act: 0; CYP2C9 inhib: 100.3*; CYP2C19 inhib: 100.3*; CYP2C19 act: 0

How did COC(=O)C1=[N+]([O-])OC(C(=O)OC)C1c1c[nH]c2ccccc12 (stereo not drawn) do in these assays?
CYP2C9 act: 0.9; CYP2C9 inhib: 13.0; CYP2C19 inhib: 20.8; CYP2C19 act: 0.8

Results for COC(=O)C(C)Sc1nnc2n(-c3cccc(C)c3)c(=O)c3c4c(sc3n12)CCCC4 (stereo not drawn) ?
CYP2C9 act: 1.1; CYP2C9 inhib: -12.9; CYP2C19 inhib: -13.7; CYP2C19 act: 1.1

Results for CC(=O)NC1(c2ccccc2)CCN(Cc2nnnn2C(C)(C)C)CC1 ?
CYP2C9 act: 0.7; CYP2C9 inhib: 31.5; CYP2C19 inhib: 66.9*; CYP2C19 act: 0.3

Results for Nc1nnc(CC(c2ccccc2)c2ccccc2)s1 ?
CYP2C9 act: 0.8; CYP2C9 inhib: 20.1; CYP2C19 inhib: 85.3*; CYP2C19 act: 0.1

How did O=C(OCC(=O)N1CCCc2ccccc21)C1CCN(S(=O)(=O)c2cccs2)CC1 do in these assays?
CYP2C9 act: 0.9; CYP2C9 inhib: 10.8; CYP2C19 inhib: 31.2; CYP2C19 act: 0.7

Results for CC1(C)CC(N(Cc2ccco2)C(=O)Cc2ccccc2)CCO1 (stereo not drawn) ?
CYP2C9 act: 1; CYP2C9 inhib: 0.9; CYP2C19 inhib: 14.4; CYP2C19 act: 0.9

How did O=C(NC(=S)Nc1cccc(Cl)c1N1CCCCC1)c1cccs1 do in these assays?
CYP2C9 act: 0.4; CYP2C9 inhib: 59.3*; CYP2C19 inhib: 13.7; CYP2C19 act: 0.9

What do the screens show for `CN(Cc1cnn(C)c1)C(=O)c1cc2ccccc2oc1=O`?
CYP2C9 act: 1.1; CYP2C9 inhib: -11.1; CYP2C19 inhib: 14.8; CYP2C19 act: 0.9

How did Cc1n[nH]c(C)c1Cc1ccc(C(=O)O)cc1 do in these assays?
CYP2C9 act: 1.1; CYP2C9 inhib: -6.2; CYP2C19 inhib: -4.4; CYP2C19 act: 1

What do the screens show for `O=C(Nc1cccc(F)c1)c1c(F)c(F)c(F)c(F)c1F`?
CYP2C9 act: 0.9; CYP2C9 inhib: 12.0; CYP2C19 inhib: 35.0; CYP2C19 act: 0.7

What do the screens show for `Cc1ccc(S(=O)(=O)Oc2ccc(/C=C(/NC(=O)c3ccccc3)C(=O)Nc3ccccc3)cc2)cc1`?
CYP2C9 act: 0.4; CYP2C9 inhib: 58.7*; CYP2C19 inhib: 33.3; CYP2C19 act: 0.7

What do the screens show for `COc1ccccc1CNC(=O)c1ccc(NS(C)(=O)=O)cc1`?
CYP2C9 act: 2*; CYP2C9 inhib: -95.5; CYP2C19 inhib: -16.1; CYP2C19 act: 1.2

How did O=C(O)c1ccc2c(c1)C(=O)N(C(Cc1ccccc1)C(=O)O)C2=O (stereo not drawn) do in these assays?
CYP2C9 act: 1.2; CYP2C9 inhib: -16.3; CYP2C19 inhib: -14.0; CYP2C19 act: 1.1

What do the screens show for `CCOc1cc(C(=O)OCC(=O)c2c[nH]c3ccccc23)ccc1OCC(=O)N1CCOCC1`?
CYP2C9 act: 0.6; CYP2C9 inhib: 41.2; CYP2C19 inhib: 29.3; CYP2C19 act: 0.7

Results for Cc1cc(C)nc(N2CCCC(C(=O)NCCc3ccccc3F)C2)n1 (stereo not drawn) ?
CYP2C9 act: 1.6; CYP2C9 inhib: -61.0; CYP2C19 inhib: 21.3; CYP2C19 act: 0.8

What do the screens show for `CC(C)CN1C(=O)CC(Sc2ccccc2C(=O)O)C1=O` (stereo not drawn)?
CYP2C9 act: 1.3; CYP2C9 inhib: -26.1; CYP2C19 inhib: -3.6; CYP2C19 act: 1
